Measured values as given in PubChem BioAssay (Tox21).
Records with an inconclusive call do not appear. A call without a number means that no potency is given here. A number with no mark means an inactive call. Activity calls are given as the source filed them. Calls come from the whole dose curve; as a rule, active = well fitted cell-killing curve with a large enough effect in the repeat runs; inconclusive = weak or mixed curves; inactive = flat fitted curve, though single readings scatter.

Assay: qHTS assay to identify small molecule antagonists of the estrogen receptor beta (ER-beta) signaling pathway - cell viability counter screen (AID 1259382); note: nearly all actives have a fitted effect of over 55% in size
Conditions: ER-beta-UAS-bla HEK293T viability, CellTiter-Glo luminescence, 16 h; series mostly up to 92.4 µM
Source text: U.S. Tox21 Program National Center for Advancing Translational Sciences [NCATS] NIH Chemical Genomics Center [NCGC] U.S. Environmental Protection Agency [EPA] National Institutes of Environmental Health Sciences [NIEHS] National Toxicology Program [NTP] U.S. Food and Drug Administration [FDA] Tox21 Assay Overview: Estrogen receptor (ER), a nuclear hormone receptor, plays an important role in development, metabolic homeostasis and reproduction. Two subtypes of ER, ER-alpha and ER-beta, have similar expression patterns with some uniqueness in both types. Endocrine disrupting chemicals (EDCs) and their interactions with steroid hormone receptors like ER causes disruption of normal endocrine function. To identify the compounds that inhibit ER signaling, an ER-beta-UAS-bla GripTite cell line (Life Technologies, Madison, WI, USA) containing a beta-lactamase reporter gene under the control of an UAS response element was used to screen Tox21 10K compound library. The cytotoxicity of the Tox21 compound library against the ER-beta-bla cell line was tested in parallel by measuring the cell viability using CellTiter-Glo assay in the same wells.
Tox21 Assay Protocol Summary: ER-beta-UAS-bla HEK293T cells were dispensed at 2,000 cells/4 uL of assay medium containing 2% charcoal stripped FBS per well into black wall/clear-bottom 1536-well plates using a Multidrop Combi (ThermoFisher Scientific, Waltham, MA) dispenser. After the assay plates were incubated at a 37C and 5% CO2 for 6 hr, 23 nL of compounds dissolved in DMSO, positive controls or DMSO only was transferred to the assay plate by a Pintool station (Kalypsys, San Diego, CA), followed by addition of 1 uL (1nM as final concentration) of 17-beta-estradiol (E2) in assay medium using a Flying Reagent Dispenser (FRD, Aurora Discovery, San Diego, CA). The plates were incubated at 37C and 5% CO2 for 16 hr. Then 1 uL of LiveBLAzer B/G FRET substrate was added using a Flying Reagent Dispenser, the plates were incubated at room temperature for 2 hours, and fluorescence intensity was measured by an Envision plate reader (PerkinElmer, Shelton, CT). For cell viability readout that measures cytotoxicity, 4 uL/well of CellTiter-Glo reagent was added into the assay plates using a FRD. After 30 min incubation at room temperature, the luminescence intensity in the plates was measured using a ViewLux (PerkinElmer) plate reader.
Potency is the fitted concentration of half-maximal effect.

Q: For O=C(O)c1cn(C2CC2)c2cc(Cl)c(F)cc2c1=O, which Potency is on record?
A: inactive

Q: For C=C(C)C(=O)OCCN(C)C, which Potency is on record?
A: inactive

Q: For CCOc1nc2cccc(C(=O)O)c2n1Cc1ccc(-c2ccccc2-c2nn[nH]n2)cc1, which Potency is on record?
A: inactive

Q: With Cc1ccc(C)o1 as the compound, how does the Potency read?
A: inactive

Q: For CCCCCOC(=O)c1ccc(O)cc1, which Potency is on record?
A: inactive

Q: With Cc1ccc(C(C)c2ccc(C)c(C)c2)cc1C as the compound, how does the Potency read?
A: inactive

Q: With CCCCCCCC/C=C\CCCCCCCC(N)=O as the compound, how does the Potency read?
A: inactive

Q: With O=C(O)/C=C/c1cnc[nH]1 as the compound, how does the Potency read?
A: inactive

Q: Which Potency does the source give for CC(=O)N(O)CCCCCNC(=O)CCC(=O)N(O)CCCCCNC(=O)CCC(=O)N(O)CCCCCN here?
A: inactive

Q: With O=C(O)Cc1cc(I)c(Oc2ccc(O)c(I)c2)c(I)c1 as the compound, how does the Potency read?
A: inactive

Q: With CNCC[C@@H](Oc1ccccc1C)c1ccccc1 as the compound, how does the Potency read?
A: 23.7 µM (active)

Q: Which Potency does the source give for CN1CCC(=C2c3ccccc3C=Cc3ccccc32)CC1 here?
A: 21.1 µM (active)

Q: For CC(=O)c1c(C)c([N+](=O)[O-])c(C(C)(C)C)c([N+](=O)[O-])c1C, which Potency is on record?
A: inactive

Q: Which Potency does the source give for CCCCOc1cc(C(=O)OCCN(CC)CC)ccc1N here?
A: inactive

Q: Which Potency does the source give for C=CC(=O)OCC(C)OCC(C)OCC(C)OC(=O)C=C (stereo not given) here?
A: inactive

Q: Which Potency does the source give for CC(C)(C)c1cc(CCC(=O)OCC(COC(=O)CCc2cc(C(C)(C)C)c(O)c(C(C)(C)C)c2)(COC(=O)CCc2cc(C(C)(C)C)c(O)c(C(C)(C)C)c2)COC(=O)CCc2cc(C(C)(C)C)c(O)c(C(C)(C)C)c2)cc(C(C)(C)C)c1O here?
A: inactive

Q: Which Potency does the source give for Oc1ccc(Sc2ccc(O)cc2)cc1 here?
A: inactive

Q: For CCN(CC)C(C)CN1c2ccccc2Sc2ccccc21 (stereo not given), which Potency is on record?
A: inactive

Q: Which activity change, negative = cytotoxicity does the source give for NC[C@H]1O[C@H](O[C@H]2[C@H](O)[C@@H](O[C@H]3O[C@H](CO)[C@@H](O)[C@H](N)[C@H]3O)[C@H](N)C[C@@H]2N)[C@H](O)[C@@H](O)[C@@H]1O here?
A: 0.386% [at 8.39 µM]

Q: With CCN(CC)CCNC(C(=O)OCCC(C)C)c1ccccc1 (stereo not given) as the compound, how does the Potency read?
A: inactive

Q: Which Potency does the source give for CCCCCCCCCC=O here?
A: inactive

Q: Which Potency does the source give for CCOC(=O)C1=C(C)NC(C)=C(C(=O)OC)C1c1cccc([N+](=O)[O-])c1 (stereo not given) here?
A: inactive

Q: For CCCCOC(O)CC (stereo not given), which Potency is on record?
A: inactive

Q: With O=C(CC(=O)c1ccccc1)c1ccccc1 as the compound, how does the Potency read?
A: inactive

Q: For CCCCCCCCCO, which Potency is on record?
A: inactive

Q: For c1ccc(OCc2ccc(CCCN3CCOCC3)cc2)cc1, which Potency is on record?
A: inactive

Q: For O=C(O)[C@@H]1[C@H]2C[C@H]3c4[nH]c5ccccc5c4CCN3C[C@@H]2CC[C@@H]1O, which Potency is on record?
A: inactive

Q: For CCOc1ccc2[nH]cc(C(=O)NCc3ccccc3)c(=O)c2n1, which Potency is on record?
A: inactive

Q: For CN1CCN(C2=Nc3ccccc3Sc3ccc(Cl)cc32)CC1, which Potency is on record?
A: inactive

Q: For CC(=O)O[C@H]1C[C@@H]2CC[C@@H]3[C@H](CC[C@@]4(C)[C@H]3C[C@H]([N+]3(C)CCCCC3)[C@@H]4OC(C)=O)[C@@]2(C)C[C@@H]1N1CCCCC1, which Potency is on record?
A: inactive

Q: With Cn1c(=O)c2c(ncn2CC(O)CO)n(C)c1=O (stereo not given) as the compound, how does the Potency read?
A: inactive

Q: With Cc1ccc(C(N)=O)cc1N as the compound, how does the Potency read?
A: inactive

Q: With O=C(NS(=O)(=O)/C=C/c1cccs1)c1ccc(F)cc1Br as the compound, how does the Potency read?
A: inactive

Q: With Cc1cccc(C(C)(C)C)c1O as the compound, how does the Potency read?
A: inactive

Q: With CC[C@H](C)[C@H](N)C(=O)O as the compound, how does the Potency read?
A: inactive

Q: For C1CCC2OC2C1 (stereo not given), which Potency is on record?
A: inactive

Q: With CC(C)c1ccc2c(C(C)C)cc(C(C)C)c(S(=O)(=O)O)c2c1 as the compound, how does the Potency read?
A: inactive

Q: Which Potency does the source give for Cl/C(=C\n1cncn1)c1ccc(Cl)cc1Cl here?
A: inactive

Q: With CCOC(=O)CC(C)C as the compound, how does the Potency read?
A: inactive

Q: For CC(=O)CC(=O)c1ccccc1, which Potency is on record?
A: inactive
